# Measurements reported in the supplement of paper PMC4466140.
# B1: unnamed (peptide)
# chain: RRSKSLPTTPGIRSG
# Experiments:
# Test in all cases: SPOT peptide array binding signal intensity (averaged, normalized) (arbitrary units (background-subtracted, floor 0; scale differs between SH3 domains)); higher = stronger binding of the SH3 domain to the peptide
# AgAbp1 = target: AgAbp1
# Method in brief: (§1)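 The binding signal is the normalized, background-subtracted spot intensity averaged over replicates; its arbitrary units differ between domains. It was obtained by incubating 10 μg/ml GST-fused SH3 domains from four yeast species overnight at 4°C in TBS-based blocking buffer on cellulose membranes with synthetic 15-mer peptides, cysteines replaced by serines, then detecting with anti-GST antibody, HRP anti-mouse secondary and luminol.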
# AgBbc1 = target: AgBbc1
# Method in brief: as §1
# AgBem1-D1 = target: AgBem1-D1
# Method in brief: as §1
# AgBzz1-D1 = target: AgBzz1-D1
# Method in brief: as §1
# AgBzz1-D2 = target: AgBzz1-D2
# Method in brief: as §1
# AgCyk3 = target: AgCyk3
# Method in brief: as §1
# AgFus1 = target: AgFus1
# Method in brief: as §1
# AgHof1 = target: AgHof1
# Method in brief: as §1
# AgHse1 = target: AgHse1
# Method in brief: as §1
# AgLsb1 = target: AgLsb1
# Method in brief: as §1
# AgLsb4 = target: AgLsb4
# Method in brief: as §1
# AgMyo5 = target: AgMyo5
# Method in brief: as §1
# AgNbp2 = target: AgNbp2
# Method in brief: as §1
# AgRvs167 = target: AgRvs167
# Method in brief: as §1
# AgSho1 = target: AgSho1
# Method in brief: as §1
# AgSla1-D1-D2 = target: AgSla1-D1-D2
# Method in brief: as §1
# AgSla1-D3 = target: AgSla1-D3
# Method in brief: as §1
# CaAbp1-D1 = target: CaAbp1-D1
# Method in brief: as §1
# CaAbp1-D2 = target: CaAbp1-D2
# Method in brief: as §1
# CaBbc1 = target: CaBbc1
# Method in brief: as §1
# CaBem1-D1 = target: CaBem1-D1
# Method in brief: as §1
# CaBzz1-D1 = target: CaBzz1-D1
# Method in brief: as §1
# CaBzz1-D2 = target: CaBzz1-D2
# Method in brief: as §1
# CaCyk3 = target: CaCyk3
# Method in brief: as §1
# CaFus1 = target: CaFus1
# Method in brief: as §1
# CaHof1 = target: CaHof1
# Method in brief: as §1
# CaHse1 = target: CaHse1
# Method in brief: as §1
# CaLsb1 = target: CaLsb1
# Method in brief: as §1
# CaLsb4 = target: CaLsb4
# Method in brief: as §1
# CaMyo5 = target: CaMyo5
# Method in brief: as §1
# CaNbp2 = target: CaNbp2
# Method in brief: as §1
# CaRvs167 = target: CaRvs167
# Method in brief: as §1
# CaRvs167-3 = target: CaRvs167-3
# Method in brief: as §1
# CaSho1 = target: CaSho1
# Method in brief: as §1
# CaSla1-D1-D2 = target: CaSla1-D1-D2
# Method in brief: as §1
# CaSla1-D3 = target: CaSla1-D3
# Method in brief: as §1
# ScAbp1 = target: ScAbp1
# Method in brief: as §1
# ScBbc1 = target: ScBbc1
# Method in brief: as §1
# ScBem1-D1 = target: ScBem1-D1
# Method in brief: as §1
# ScBzz1-D1 = target: ScBzz1-D1
# Method in brief: as §1
# ScBzz1-D2 = target: ScBzz1-D2
# Method in brief: as §1
# ScCyk3 = target: ScCyk3
# Method in brief: as §1
# ScFus1 = target: ScFus1
# Method in brief: as §1
# ScHof1 = target: ScHof1
# Method in brief: as §1
# ScHse1 = target: ScHse1
# Method in brief: as §1
# ScLsb1 = target: ScLsb1
# Method in brief: as §1
# ScLsb2 = target: ScLsb2
# Method in brief: as §1
# ScLsb3 = target: ScLsb3
# Method in brief: as §1
# ScLsb4 = target: ScLsb4
# Method in brief: as §1
# ScMyo3 = target: ScMyo3
# Method in brief: as §1
# ScMyo5 = target: ScMyo5
# Method in brief: as §1
# ScNbp2 = target: ScNbp2
# Method in brief: as §1
# ScPex13 = target: ScPex13
# Method in brief: as §1
# ScRvs167 = target: ScRvs167
# Method in brief: as §1
# ScSho1 = target: ScSho1
# Method in brief: as §1
# ScSla1-D1-D2 = target: ScSla1-D1-D2
# Method in brief: as §1
# ScSla1-D3 = target: ScSla1-D3
# Method in brief: as §1
# SpAbp1-D1 = target: SpAbp1-D1
# Method in brief: as §1
# SpBbc1 = target: SpBbc1
# Method in brief: as §1
# SpBzz1-D1 = target: SpBzz1-D1
# Method in brief: as §1
# SpBzz1-D2 = target: SpBzz1-D2
# Method in brief: as §1
# SpCyk3 = target: SpCyk3
# Method in brief: as §1
# SpHof1 = target: SpHof1
# Method in brief: as §1
# SpHof1-2 = target: SpHof1-2
# Method in brief: as §1
# SpHof1-3 = target: SpHof1-3
# Method in brief: as §1
# SpHse1 = target: SpHse1
# Method in brief: as §1
# SpLsb1 = target: SpLsb1
# Method in brief: as §1
# SpLsb4 = target: SpLsb4
# Method in brief: as §1
# SpMyo1 = target: SpMyo1
# Method in brief: as §1
# SpNbp2 = target: SpNbp2
# Method in brief: as §1
# SpPex13 = target: SpPex13
# Method in brief: as §1
# SpRvs167 = target: SpRvs167
# Method in brief: as §1
# SpSla1-D1-D2 = target: SpSla1-D1-D2
# Method in brief: as §1
# SpSla1-D3 = target: SpSla1-D3
# Method in brief: as §1
binder,measurement,setting,value
B1,SPOT peptide array binding signal intensity,AgAbp1,744
same,SPOT peptide array binding signal intensity,AgBbc1,104
same,SPOT peptide array binding signal intensity,AgBem1-D1,348
same,SPOT peptide array binding signal intensity,AgBzz1-D1,45
same,SPOT peptide array binding signal intensity,AgBzz1-D2,43
same,SPOT peptide array binding signal intensity,AgCyk3,4
same,SPOT peptide array binding signal intensity,AgFus1,120
same,SPOT peptide array binding signal intensity,AgHof1,158
same,SPOT peptide array binding signal intensity,AgHse1,816
same,SPOT peptide array binding signal intensity,AgLsb1,50.8
same,SPOT peptide array binding signal intensity,AgLsb4,128
same,SPOT peptide array binding signal intensity,AgMyo5,≤ 0
same,SPOT peptide array binding signal intensity,AgNbp2,213
same,SPOT peptide array binding signal intensity,AgRvs167,2.33
same,SPOT peptide array binding signal intensity,AgSho1,4520
same,SPOT peptide array binding signal intensity,AgSla1-D1-D2,469
same,SPOT peptide array binding signal intensity,AgSla1-D3,1.75
same,SPOT peptide array binding signal intensity,CaAbp1-D1,1220
same,SPOT peptide array binding signal intensity,CaAbp1-D2,1180
same,SPOT peptide array binding signal intensity,CaBbc1,216
same,SPOT peptide array binding signal intensity,CaBem1-D1,54
same,SPOT peptide array binding signal intensity,CaBzz1-D1,292
same,SPOT peptide array binding signal intensity,CaBzz1-D2,115
same,SPOT peptide array binding signal intensity,CaCyk3,17
same,SPOT peptide array binding signal intensity,CaFus1,450
same,SPOT peptide array binding signal intensity,CaHof1,≤ 0
same,SPOT peptide array binding signal intensity,CaHse1,31.5
same,SPOT peptide array binding signal intensity,CaLsb1,3.5
same,SPOT peptide array binding signal intensity,CaLsb4,276
same,SPOT peptide array binding signal intensity,CaMyo5,7.5
same,SPOT peptide array binding signal intensity,CaNbp2,430
same,SPOT peptide array binding signal intensity,CaRvs167,15.2
same,SPOT peptide array binding signal intensity,CaRvs167-3,55.5
same,SPOT peptide array binding signal intensity,CaSho1,1030
same,SPOT peptide array binding signal intensity,CaSla1-D1-D2,2240
same,SPOT peptide array binding signal intensity,CaSla1-D3,≤ 0
same,SPOT peptide array binding signal intensity,ScAbp1,261
same,SPOT peptide array binding signal intensity,ScBbc1,19.2
same,SPOT peptide array binding signal intensity,ScBem1-D1,54
same,SPOT peptide array binding signal intensity,ScBzz1-D1,25
same,SPOT peptide array binding signal intensity,ScBzz1-D2,27
same,SPOT peptide array binding signal intensity,ScCyk3,96
same,SPOT peptide array binding signal intensity,ScFus1,163
same,SPOT peptide array binding signal intensity,ScHof1,1.25
same,SPOT peptide array binding signal intensity,ScHse1,1360
same,SPOT peptide array binding signal intensity,ScLsb1,77
same,SPOT peptide array binding signal intensity,ScLsb2,6
same,SPOT peptide array binding signal intensity,ScLsb3,444
same,SPOT peptide array binding signal intensity,ScLsb4,21
same,SPOT peptide array binding signal intensity,ScMyo3,6.5
same,SPOT peptide array binding signal intensity,ScMyo5,≤ 0
same,SPOT peptide array binding signal intensity,ScNbp2,203
same,SPOT peptide array binding signal intensity,ScPex13,23.2
same,SPOT peptide array binding signal intensity,ScRvs167,18.7
same,SPOT peptide array binding signal intensity,ScSho1,5840
same,SPOT peptide array binding signal intensity,ScSla1-D1-D2,4460
same,SPOT peptide array binding signal intensity,ScSla1-D3,70.5
same,SPOT peptide array binding signal intensity,SpAbp1-D1,2040
same,SPOT peptide array binding signal intensity,SpBbc1,6.5
same,SPOT peptide array binding signal intensity,SpBzz1-D1,226
same,SPOT peptide array binding signal intensity,SpBzz1-D2,0.5
same,SPOT peptide array binding signal intensity,SpCyk3,5
same,SPOT peptide array binding signal intensity,SpHof1,2630
same,SPOT peptide array binding signal intensity,SpHof1-2,3020
same,SPOT peptide array binding signal intensity,SpHof1-3,1440
same,SPOT peptide array binding signal intensity,SpHse1,356
same,SPOT peptide array binding signal intensity,SpLsb1,0.5
same,SPOT peptide array binding signal intensity,SpLsb4,574
same,SPOT peptide array binding signal intensity,SpMyo1,15.2
same,SPOT peptide array binding signal intensity,SpNbp2,506
same,SPOT peptide array binding signal intensity,SpPex13,8.5
same,SPOT peptide array binding signal intensity,SpRvs167,72.5
same,SPOT peptide array binding signal intensity,SpSla1-D1-D2,1620
same,SPOT peptide array binding signal intensity,SpSla1-D3,15
